Source: PubChem BioAssay (National Center for Advancing Translational Sciences (NCATS))
Compounds with a hit are over-represented: about 19% of the library has one in this group of screens.
HT1080 IDH1KD tx: toxicity to HT-1080 IDH1 knockdown cells (counter line) | HT-1080 IDH1 knockdown viability, ATP luminescence, 48 h | Potency, µM (doses to about 46.1 µM), for inactives: top-dose activity, negative = toxicity, hits mostly cytotoxic | hit rate 2% among 360,000;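 further: 0% = DMSO wells and -100% = cell-free medium wells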
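Assay cells: HT-1080 with IDH1 knockdown, 750 per well, RPMI/5% FBS. Exposure: 48 h at 37 °C following 2 h pre-incubation. Read: CellTiter-Glo luminescence; fitted concentration-response, curve class assigned.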
HT1080-NT tox: kills 2HG-producing HT-1080-NT fibrosarcoma cells | Potency, µM (series often up to 46.1 µM), for the others: top-dose activity, negative = less viability, actives largely listed as cytotoxic | hit rate 1.6% among 360,000 | HT-1080-NT fibrosarcoma viability, CellTiter-Glo ATP luminescence, 48 h;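 further: NT is the 2HG producing partner of a matched IDH1 knockdown line; 0% = DMSO-treated cells and -100% = media-only wells without cells; nearly all actives have a fitted effect of over 55% in size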
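Viability of the 2HG-overproducing fibrosarcoma line after 48 hours of compound exposure at 37 degrees C was determined by luminescence with CellTiter-Glo, and concentration-effect curves were then fitted and categorized.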
KB-3-1 cytotox: KB-3-1 parental cell cytotoxicity; hit rate 1.4% among 400,000; KB-3-1 viability, CellTiter-Glo ATP luminescence, 72 h; Potency, µM (titrated, usually from 46.1 µM), usual class: cytotoxic; further: nearly all actives have a fitted effect of over 60% in size
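Parental KB-3-1 adenocarcinoma cells in phenol-red-free DMEM with 10% FBS were pin-treated with compounds at several concentrations, incubated 72 h at 37 °C, and viability read by CellTiter-Glo luminescence; concentration-effect curves were fitted after normalization.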
DT40 TDP1 no CPT: qHTS for Inhibitors of human tyrosyl-DNA phosphodiesterase 1 (TDP1): qHTS in cells in absence of CPT; hit rate 15% among 420,000; DT40 Tdp1-/- hTDP1 cells, no CPT, ATP luminescence, 48 h; Potency, µM (doses to about 46.2 µM), without a hit: at the top dose activity change, negative = growth inhibition, most hits filed as inhibitors; further: nearly all actives have a fitted effect of over 55% in size
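No-CPT arm: Tdp1-/-;hTDP1 DT40 cells (400/well) plus compounds, incubated ≥48 hr at 37 °C. Readout CellTiter-Glo luminescence.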
TDP1 cell CPT: growth inhibition of DT40 Tdp1-/-;hTDP1 cells with camptothecin (screen for TDP1 inhibitors). chicken DT40 Tdp1-/-;hTDP1 cells + 20 nM CPT, ATP luminescence, 48 h. hit rate 12% among 420,000. Potency, µM (series often up to 46.2 µM), inactives show top-dose activity change, negative = growth inhibition, hits mostly inhibitors. AID 686979; further: nearly all actives have a fitted effect of over 55% in size
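Chicken DT40 Tdp1-/- cells stably complemented with human TDP1 were seeded at 400 cells/well in medium containing 20 nM camptothecin, exposed to pin-transferred compounds, and grown at 37 °C for at least 48 hr. Viability was read as ATP luminescence.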
KB-V1 cytotox: kills drug-selected multidrug resistant KB-V1 cells; KB-V1 MDR cells viability, CellTiter-Glo, 72 h; Potency, µM (highest dose often 46.1 µM), most hits filed as cytotoxic; hit rate 3.4% among 400,000; further: nearly all actives have a fitted effect of over 60% in size
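Cells of the MDR subline KB-V1 are plated, dosed with compound at multiple concentrations, and incubated 72 h at 37 degrees C; CellTiter-Glo is then added and luminescence read after 10 min.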
* hit, by the source's call; i = inactive; u = inconclusive; x = not tested or not shown; [ ] = another dose, or the depositor's remark. The call rests on the fitted dose curve; in most records, active means well fitted curve in the direction sought with a large enough effect; inconclusive means small, poorly fitted or top-dose-only effect, or another doubt; inactive means no such curve, though single readings can be large; an effect the other way counts as inactive or inconclusive. Unless noted, on the % scale 0 is the no-effect control and ±100 the full control effect; potency means the concentration at half of the fitted maximal effect.

SMILES	HT1080 IDH1KD tx	HT1080-NT tox	KB-3-1 cytotox	DT40 TDP1 no CPT	TDP1 cell CPT	KB-V1 cytotox
CCOc1ccc(-c2nc(CSCC(=O)NC3CCCc4ccccc43)c(C)o2)cc1 (configuration not stated)	-0.4%	7.1%	i	u	17.8µM*	i
C[n+]1c2n(c3ccccc31)N=C(c1ccc(Cl)cc1)CS2	u	u	5.8µM*	0.92µM*	1.16µM*	i
CC(=O)c1c(C)[nH]c(C(=O)OCC(=O)c2c(N)n(CC(C)C)c(=O)n(C)c2=O)c1C	7.6%	4.9%	i	23.1µM*	u	i
CC1=C(C(=O)Nc2ccccc2)C(CC(C)C)n2nc(SCc3ccccc3C)nc2N1 (configuration not stated)	x	x	i	u	u	i
CC(C)(C)C1CCC(=NNC(=O)CN(c2ccccc2)S(C)(=O)=O)CC1 (configuration not stated)	20.7%	15.8%	i	-4.8%	0.8%	i
CCN(CC)S(=O)(=O)c1ccc(N2CCOCC2)c(NC(=O)c2cccc3ccccc23)c1	-4.9%	-7.1%	i	16.4µM*	25.9µM*	i
Cc1[nH]c2ccc(F)cc2c1CCNC(=O)c1cc2cc(Cl)ccc2oc1=O	x	x	i	-23.7%	2.0%	i
CCCCCCCCCn1c2c(c(=N)c3c1CCC3)CCCC2	4.61µM*	7.31µM*	u	0.0184µM*	0.0259µM*	i
C[C@@H]1CN([C@@H](C)CO)C(=O)CCCn2nncc2CO[C@H]1CN(C)C(=O)c1ccncc1	5.9%	2.5%	i	-2.9%	1.7%	u
CCN(CC(=O)N1CCN(c2ccccc2)CC1)S(=O)(=O)c1ccc(C)cc1	-2.7%	8.4%	i	13µM*	u	u
O=S(=O)(c1ccccc1)N1CCC2(CCCN(c3ccccn3)C2)CC1	x	x	x	20.6µM*	u	x
O=Nc1ccc(/C=C/c2ccnc3ccccc23)cc1	x	x	i	8.91µM*	15.8µM*	i
COc1c2ccccc2nn1C(C)C	0.6%	17.3%	i	-7.2%	24.8%	i
Cc1c(C(=O)Nc2cc(S(=O)(=O)N3CCOCC3)ccc2N2CCOCC2)oc2ccccc12	-2.4%	6.2%	i	u	18.4µM*	i
CCc1cccc(C)c1NC(=O)c1cc(S(=O)(=O)N2CCCCCC2)cn1C	x	x	i	u	u	i
COC(=O)c1ccc(C(=O)OC)c(NC(=O)c2ccc(-c3ccccc3)s2)c1	x	x	i	-14.7%	-3.8%	i
CCCNC(=O)Cn1nc(C)c2c(C)n(-c3ccccc3)nc2c1=O	x	x	x	-3.7%	-7.9%	x
COc1ccccc1N(CC(=O)NCCSCc1ccccc1)S(C)(=O)=O	19.7%	2.6%	i	-22.2%	-23.7%	i
N/C(Cc1ccc([N+](=O)[O-])cc1)=N\OC(=O)C(c1ccccc1)c1ccccc1	u	17.8µM*	i	-27.5%	u	i
C(=C\c1ccccc1)/CN1CCN(C(c2cccs2)c2nnnn2-c2ccc3c(c2)OCCO3)CC1 (configuration not stated)	u	u	i	23.1µM*	u	u
Cc1ccc(S(=O)(=O)N(C)C)cc1NC(=O)CSc1ncc(C(F)(F)F)cc1Cl	-17.4%	-16.6%	i	u	u	u
COCCn1ccc2c(OCC(=O)Nc3ccccc3OC)cccc2c1=O	-22.1%	-13.2%	i	20.6µM*	18.4µM*	u
Nc1nc(N)c(N=O)c(OCC2CCCCC2)n1	18.4µM*	u	i	7.31µM*	11.6µM*	u
CC(Oc1ccccc1)C(=O)N[C@@H]1C(=O)N2C(C(=O)OCC3CCCCC3)C(C)(C)S[C@H]12 (some centres not stated)	x	x	i	-11.2%	-7.0%	u
O=C(NCCCN1CCc2ccccc2C1)Nc1ccc(Cl)cc1	u	u	i	-27.3%	16.4µM*	14.6µM*
SMILES	HT1080 IDH1KD tx	HT1080-NT tox	KB-3-1 cytotox	DT40 TDP1 no CPT	TDP1 cell CPT	KB-V1 cytotox
COc1cccc(Cn2c(=O)c(-c3ccc(F)c(F)c3)nc3cncnc32)c1	x	x	x	u	-24.0%	x
Clc1ccccc1CNCc1ccc2c(c1)OCO2	-5.6%	-11.9%	i	u	u	i
O=C(NCCC1=CCCCC1)c1ccc2c(c1)N(Cc1ccccc1)C(=O)c1ccccc1S2=O (configuration not stated)	x	x	i	u	u	i
CC(NC(=O)COc1ccc(/C=N/NC(=O)CO)cc1)c1ccccc1 (configuration not stated)	0.4%	-6.9%	i	12.8%	-18.6%	i
Cc1ccccc1Cn1c(=O)n(Cc2ccc3c(c2)OCO3)c(=O)c2oc3ccccc3c21	x	x	x	-0.5%	3.4%	x
COC(=O)c1c(NC(=O)C2COc3ccccc3O2)sc2c1CCN(C(C)=O)C2 (configuration not stated)	-11.3%	-0.1%	i	u	11.6µM*	i
Cn1ccc2c(N3CCCC3)cc3c(c21)C1CCC3C1 (configuration not stated)	-21.5%	-14.6%	i	14.6µM*	20.6µM*	i
COc1ccccc1NC(=O)CN1C(=O)C(c2ccc(F)cc2)=NC1(C)C	x	x	x	-26.8%	-23.7%	x
COc1ccc(C)cc1NS(=O)(=O)c1ccc2c(c1)CCCN2C(C)=O	x	x	i	u	u	i
COc1ccccc1NC(=O)COc1coc(CN2CCN(c3ccccc3)CC2)cc1=O	-2.0%	2.0%	i	-27.1%	-21.4%	u
CCC(C)N1C(=O)N(c2cccc(Cl)c2)C(C)(O)CC1(C)C (configuration not stated)	0.0%	-2.9%	i	-29.1%	u	i
CCOC(=O)N1CCN(C(=O)CSc2nc3c([nH]c4ccccc43)c(=O)n2CCOC)CC1	-21.5%	-4.3%	i	18.4µM*	u	i
COc1cc(-c2cc3nc(NC4CCCCC4)ccn3n2)cc(OC)c1OC	16.4µM*	18.4µM*	i	10.3µM*	16.4µM*	u
Cc1sc2nc(SCC(=O)N3CC(C)OC(C)C3)n(C)c(=O)c2c1C (configuration not stated)	-3.6%	1.5%	x	13µM*	u	x
CCCOc1ccccc1N/C(=N\S(=O)(=O)c1ccc(C)cc1)Nc1nc(C)cc(C)n1	2.1%	10.5%	i	14.6µM*	u	u
COc1ccc(NC(=O)Cn2c(=O)n(Cc3nc(-c4ccccc4)no3)c(=O)c3ccccc32)cc1Cl	x	x	i	u	-20.4%	i
CC(C)OCCCn1c(=O)c2ccccc2n2c(-c3ccccc3)nnc12	x	x	i	u	u	u
